From the supplement of paper PMC6555819 come the findings set out here.

The test system of the test is RARg:RXRa (NR concentration 270 nM, RXRa partner concentration 90 nM). Briefly: PBM binding z-score (relative to random genomic background probes); higher = stronger binding; sequences stand for … in GC…GCGATTGACAGCGTAGAATGAAGG
An outline of the steps:
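The probes on custom Agilent 4×180K protein-binding microarrays were double-stranded, with 34-nt variable regions bearing direct-repeat seeds, single-nucleotide variants, half-site ablations and random human genomic background sequences. Incubation lasted 1 h with ligand-free nuclear receptor dimers in PBS pH 7.4, 2% milk, 0.02% Triton X-100, 1 mM DTT, 0.2 mg/mL BSA and 0.4 mg/ml salmon testes DNA. Antibodies against each partner (one per run) detected bound dimers, and fluorescence scans were regression-normalized. Binding z-scores take the random background probes as reference.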
The sequence CCGAGTAGGTTACGAGCGGGCATTCAGTGCGAAT gave a PBM binding z-score of 0.683.

CCGAGTAGGTTACGAGGGGGCATTAAGTGCGAAT had a PBM binding z-score of 3.1.

In the case of ATATGTAGGCTAGGGTCATTCAGAAAGTAGGGAA, the PBM binding z-score came to 3.25.

The sequence CTCGAAAGGTCGGTTGAGGTCAGTATACGGATAA gave a PBM binding z-score of 4.95.

With CGAACTAGGTCACCAGGACAGTCAAGAGGTTGGA, the PBM binding z-score stood at 4.37.

Turning to TCATATAGGTGAAAGGTGAAAGTCGGTGTGGTAA, the PBM binding z-score amounted to 3.45.

In the case of ATATGTAGCTTAAGGGTCATTCAGGTTGGTTCGC, the PBM binding z-score came out at 3.62.

The sequence GCTGCTAGGTCAGGTTGGTCAGCTAACGGGTACG gave a PBM binding z-score of 2.7.

With ATACGTAGGTTACATCCGGGTCATTCAGGCTATG, the PBM binding z-score was 3.59.

Turning to CTATGTAGGTTAAGGAGGTCATTCAGTTTGAAAG, the PBM binding z-score was 3.89.

Sequence CTATGAAGGTTAAGGGGGTCATTCAGTTTGAAAG came in with a PBM binding z-score of 5.59.

CGAACTAGGTCACCCGGACAGTGAAGAGGTTGGA yielded a PBM binding z-score of 4.48.

Sequence TAGCCTAGGTCATAGGCCAGTATACCACGCGAAC gave a PBM binding z-score of 3.89.

The sequence TCGAGTAGGTTACGGGGGCGTTCAGGGATGAAGA returned a PBM binding z-score of 2.9.

Take CGAACTAGGTCAAATGACAGTGAAAGGCGACGTA: the PBM binding z-score was 4.37.

The sequence ATATGGAGGTTAAGGGTCATTCAGGTTGGTTCGC returned a PBM binding z-score of 5.75.

CCTACTGGGCCAAGCTCATTGATCAGTCAAAGCA registered a PBM binding z-score of -0.314.

AGTCAAAGTTCATCAAGGTAACGTAAGATATGCT displayed a PBM binding z-score of 5.57.

ACAGACAGGTGAGTGAAGGTCACTCAGCTGGACG came in with a PBM binding z-score of 3.32.

On to TCGAGTAGGTTACGGGGGCCTTCAGGGATGAAGA, for which the PBM binding z-score came out at 1.81.

As to CAAACTAGGTCACCGGAAAGTCAAAGTCCGCATG, the PBM binding z-score is 5.17.

In the case of CGAACTAGGTCAACAGGACAGTGAAGAGGTTGGA, the PBM binding z-score is 4.36.

Consider CGAACTAGATCACCAGGACAGTGAAGAGGTTGGA, for which the PBM binding z-score is -0.13.

CCGAGTAGGTTACGAGGGGACATTCAGTGCGAAT registered a PBM binding z-score of 1.25.

In turn, CTGAGTAGGTTACGAGGGGGCATTCAGTGCGAAT returned a PBM binding z-score of 3.13.

ATATGTAGGTTAGGGTGATTCAGAAAGTAGGGAA had a PBM binding z-score of 0.779.

As for CCTAGTGGGCCAAAGGTCATTGATTCCAATGCTC, the PBM binding z-score worked out at 5.89.

As for CTATGTAGGTTAAGGGGGTCATCCAGTTTGAAAG, the PBM binding z-score was determined as 5.27.

CTCCAAAGGTCGGTTGAGGTGAGTATACGGATAA: the PBM binding z-score came out at 2.87.

On to TCGAGTAGGTTACGGGGGCATTCATGGATGAAGA, for which the PBM binding z-score was 3.37.

For the sequence CACACTAGGTCAAAGGTCAAAGTCGAGCCAACCA, the PBM binding z-score came out at 9.01.

CCGAGTAGGTTACGAGGGGGCATTCTGTGCGAAT showed a PBM binding z-score of 3.13.

CCTAGTGGGTCAGGAGGTCACACACCGGATATGA: the PBM binding z-score amounted to 6.26.

In the case of CCTAGCAGGCCACGGTCACTCAAGCATTTCGCTT, the PBM binding z-score was 0.739.

ATCTCTAGGTCAAAGTTCAGTGAATCCCGAGGAT registered a PBM binding z-score of 6.01.

For the sequence ACTCGGAGGACAAAGGTGAGAGCTACGCCAGTGA, the PBM binding z-score is 2.63.

As to ATATGAAGGTTATCGGGTCATTCAGTTTGCGCAT, the PBM binding z-score was determined as 4.

GGAACGGGGGCATTCGAGTTGATAGCATGGCGAT gave a PBM binding z-score of 2.68.

In the case of CCTAGTTGGTCAGGAGGTCACATACCGGATATGA, the PBM binding z-score amounted to 4.57.
